Activity calls are given as the source filed them. Cut-off read from the data, not from the text of the source: active = parasite load remaining mostly below about 12% (no sharp cut-off); inactive = mostly above about 10%.
Experiment: P. berghei load reduction in hepatocytes – cell-based, HepG2, luciferase luminescence, HepG2 viability, primary screen (AID 624349);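 note: 100% = mean of DMSO negative control wells on the same plate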
Conditions: P. berghei liver stage in HepG2, luciferase luminescence, concentration not given here; parasite load remaining: stronger effect = lower value; viability: measured here: HepG2 viability without parasites

Compound	parasite load remaining	viability
CC(C)n1cnc2c(Nc3cccc(Cl)c3)nc(NCCO)nc21	37.9% (inactive)	90.9%
O=C(O)/C=C/c1cc(Br)c(Br)c(Br)c1Br	36.5% (inactive)	98.8%
N#Cc1cnc2cnc(NCc3cccnc3)cc2c1NC1CCCCCC1	36% (inactive)	65.1%
CCCC(=O)Oc1ccc2[nH]c(C(=O)c3cc4ccccc4[nH]3)cc2c1	38.9% (inactive)	104%
CC(=O)O/N=C1\C(c2c(O)[nH]c3cc(Br)ccc23)=Nc2ccccc21	14.7% (inactive)	97.9%
O=C(c1cc2cc(O)ccc2[nH]1)c1cc2cc(O)ccc2[nH]1	37.2% (inactive)	97.4%
COc1cc2nccc(Oc3ccc(NC(=S)NC(=O)c4ccccc4C)cc3)c2cc1OC	22.3% (inactive)	80.3%
N#Cc1c(-c2ccccc2)cc(-c2cc(Br)ccc2O)[nH]c1=O	30.2% (inactive)	75.4%
OCC(O)CCO/N=C1/C(c2c(O)[nH]c3ccccc23)=Nc2ccccc21 (centres undefined)	25.4% (inactive)	80.9%
O=C1NCCc2[nH]c(-c3ccnc(-c4cnc5ccccc5c4)c3)cc21	35.3% (inactive)	77.1%
O=c1c(-c2ccc(F)cc2)c(-c2ccncc2)[nH]n1-c1ccc(Cl)cc1	36.4% (inactive)	68.5%
O=c1[nH][nH]c2nnc(-c3c(-c4ccccc4)nn4ccccc34)cc12	41.8% (inactive)	101%
